Rv3671c protease: inhibitors of M. tuberculosis serine protease Rv3671c; AID 2606; 320,000 compounds, 0.048% hits; inhibition, % at 5.96 µM; P9WHR9; in the data active means inhibition above about 38%;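 further: extracellular domain of Rv3671c used as enzyme; 0% = enzyme with DMSO and 100% = no enzyme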
Target sequence (P9WHR9 whole entry, looked up, the tested form may be a part): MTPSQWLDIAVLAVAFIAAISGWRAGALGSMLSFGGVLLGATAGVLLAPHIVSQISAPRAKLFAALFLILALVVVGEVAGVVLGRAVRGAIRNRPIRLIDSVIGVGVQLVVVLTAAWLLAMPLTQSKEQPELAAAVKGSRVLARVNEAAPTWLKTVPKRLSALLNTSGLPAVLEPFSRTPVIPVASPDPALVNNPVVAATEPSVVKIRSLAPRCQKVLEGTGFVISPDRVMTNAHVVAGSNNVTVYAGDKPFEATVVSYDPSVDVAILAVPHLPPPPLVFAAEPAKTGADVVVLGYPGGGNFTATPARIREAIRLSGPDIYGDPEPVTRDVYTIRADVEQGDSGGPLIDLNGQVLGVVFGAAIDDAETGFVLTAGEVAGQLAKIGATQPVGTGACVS
UGM FP inh: inhibitors of M. tuberculosis UDP-galactopyranose mutase; P9WIQ1; purified UGM, fluorescence polarization probe displacement; inhibition, % at 10 µM; 320,000 compounds, 0.06% hits; AID 504406; in the data active means inhibition above about 10%, passing the limit was not always enough
FadD28 FP inh: blocks FadD28 binding to the bisubstrate probe; fluorescence polarization; inhibition, % at 12.5 µM; 360,000 compounds, 0.22% hits; AID 588549; in the data active means inhibition above about 8.5%, passing the limit was not always enough
SSB-PriA inh: K. pneumoniae PriA-SSBct interaction inhibition. AlphaScreen SSBct-PriA binding, biotinylated peptide. inhibition, % at 33 µM. 430,000 compounds, 0.6% hits; in the data active means inhibition mostly above about 37%, no sharp cut-off; inactive means mostly below about 20%;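 further: plate controls were negative control peptide for no effect and reference peptide for full effect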
PrP 5UTR inh: inhibition of PrP 5' UTR reporter expression; 340,000 compounds, 0.35% hits; inhibition, % (no concentration beside the values); cell-based PrP 5' UTR mRNA reporter, plate reader; in the data active means inhibition above about 52%; further: 0 = median of the neutral control wells
PrPC surface inh: cell surface PrPC inhibition, primary TR-FRET screen; P04156; inhibition, % at 13.8 µM; TR-FRET read-out; 370,000 compounds, 0.43% hits; in the data active means inhibition above about 24%; further: 0% = median of the test wells and 100% = reference compound wells
An asterisk follows results filed as active; x = not tested or not shown; ! = not active in a repeat. Rows were chosen to be rich in hits. Some 1.2% of all compounds tested hit in one or more screens of this group.

SMILES | Rv3671c protease | UGM FP inh | FadD28 FP inh | SSB-PriA inh | PrP 5UTR inh | PrPC surface inh
O=C(Nn1c(Cc2ccccc2)nc2ccccc2c1=O)c1c(O)c2cccc3c2n(c1=O)CCC3 | 0.0 | -0.9 | -3.3 | -14.6 | -23.3 | -1.1
CC(C(=O)Nc1ccc(C(=O)O)c(O)c1)N1C(=O)/C(=C\c2ccco2)SC1=S (centres undefined) | -4.7 | -0.3 | 25.3* | 4.7 | -20.3 | x
O=C(Nc1nnc(C2CCCO2)o1)C1COc2ccccc2O1 (centres undefined) | x | x | x | 75.0* | x | x
Cc1ccc(C2CC(=O)NC(SCC(=O)Nc3nccs3)=C2C#N)cc1 (centres undefined) | 0.6 | 3.8 | 12.5* | -1.2 | -12.2 | 4.9
CCC(C(=O)N1CCN(c2ccc(-c3ccccn3)nn2)CC1)c1ccccc1 (centres undefined) | x | x | x | 80.0* | x | x
CCc1ccc(/C=C(/C#N)C(N)=S)s1 | 1.1 | 2.8 | -0.3 | -3.1 | -13.6 | -0.1
CC[C@@](CNS(=O)(=O)c1cccc(C(C)=O)c1)(OC)c1ccccc1 | x | x | x | -1.0 | x | x
CCCCCCCCCCCC(=O)NC(C(=O)O)C(O)c1ccccc1 (centres undefined) | -2.9 | 1.0 | 1.2 | 96.5* | -12.1 | -2.1
COc1cccc(OC)c1C(=O)NCCS(=O)(=O)N1CCN(Cc2ccccc2)CC1 | x | x | x | 3.0 | x | x
CNc1ncc(C(=O)c2ccccc2)s1 | 1.0 | 1.3 | -3.6 | -3.4 | -46.6 | -7.3
Cc1ccc2oc(C(=O)N3CCN(c4ccc(F)cc4)CC3)cc2n1 | x | x | x | -7.0 | x | x
CN(C)CCN(C(=O)c1ccnn1C)c1nc2c(F)cc(F)cc2s1 | x | x | x | 4.0 | x | x
COC(=O)c1ccc(NC(=O)CN2CC(=O)Oc3ccccc32)cc1 | x | x | x | 45.0* | x | x
N=c1n(CCN2CCCC2)c2ccccc2n1CC(O)c1ccco1 (centres undefined) | -1.7 | 40.7* | 0.1 | 8.0 | -20.6 | -13.4
N#C/C(=C\c1coc2ccc(O)cc2c1=O)C(=O)Nc1nc2ccccc2s1 | -7.3 | -26.2 | 29.5* | 13.0 | 5.4 | -3.1
COc1cccc(C2c3[nH]c4ccccc4c3CCN2C(=O)Cn2cncn2)c1OC (centres undefined) | -0.1 | -0.8 | -1.3 | 0.6 | -32.0 | -0.4
O=C(CSCc1ccccc1)Nc1cc(-n2cccn2)ncn1 | x | x | x | -3.0 | x | x
O=C(O)c1ccc(-c2ccc(/C=C3\NC(=O)N(Cc4ccc(Cl)cc4)C3=O)o2)cc1Cl | x | x | 16.5* | -7.9 | -10.0 | -9.3
COc1cc(NC(=O)Cn2cnc3c(sc4cccc(Cl)c43)c2=O)cc(OC)c1OC | x | x | x | -5.0 | x | x
Cc1nn(C2CCS(=O)(=O)C2)c2nc(-c3ccc(F)cc3)cc(C(=O)N(C)C3CCN(C)CC3)c12 (centres undefined) | x | x | x | 2.0 | x | x
Cc1ccc2[nH]c3nc(NN)nnc3c2c1 | x | -0.9 | -0.1 | 89.7* | -12.3 | -22.6
O=c1/c(=C\c2cc([N+](=O)[O-])cc([N+](=O)[O-])c2O)sc2nc3ccccc3n12 | 0.3 | 2.7 | 22.9* | x | -15.1 | x
O=C(NCCc1ccoc1)C(=O)Nc1cccnc1 | x | x | x | 9.0 | x | x
C=CCOC(=O)C1=C(C)NC(SCC(=O)N(CC)CC)=C(C#N)C1c1ccco1 (centres undefined) | -0.4 | -0.8 | -1.9 | -3.1 | -10.0 | 2.7
N#Cc1nc(-c2cccs2)oc1NCc1ccccc1Cl | -3.9 | 0.0 | -1.7 | 45.1* | -18.4 | 5.5
SMILES | Rv3671c protease | UGM FP inh | FadD28 FP inh | SSB-PriA inh | PrP 5UTR inh | PrPC surface inh
O=C(Nc1ccccc1F)c1cc(C2CCN(C(=O)Cc3noc4ccccc34)CC2)[nH]n1 | x | x | x | 62.0* | x | x
C=c1cc(C)cc(C)c1=C1NN=C(NC(=O)c2ccc(S(=O)(=O)N(CC)CC)cc2)S1 | x | x | x | -11.0 | x | x
Cc1cccc(C(=O)NC(C)C(=O)Nc2nc(-c3ccccn3)cs2)c1 (centres undefined) | x | x | x | 100.0* | x | x
CC(C)(C)c1csc(NC(=O)c2ccncc2)n1 | -2.1 | 2.1 | -3.2 | -3.9 | -30.2 | 4.7
CC(=NNc1nc2ccccc2[nH]1)c1ccc2c(c1)OCCO2 | x | x | x | 41.6* | x | x
CCN(c1ccccc1)S(=O)(=O)c1ccc(C(=O)N(CCCN(C)C)c2nc3c(C)cccc3s2)cc1 | -0.3 | 2.8 | -2.9 | 36.0*! | -25.7 | -14.7
Nc1ccc(SCc2nc3cccc4c3n2CCC4)cc1 | 0.9 | -1.3 | -2.7 | 44.3* | -16.2 | 9.0
O=C(NN=C1CCCC1)c1cc(Cl)cc(Cl)c1O | 7.1 | 0.3 | 20.1* | -10.6 | -16.2 | -1.4
Nc1nc2cc3c(cc2s1)OCO3 | x | x | x | 5.0 | x | x
COc1ccccc1[C@H](CNC(=O)Nc1ccc(C(F)(F)F)cc1)OC | x | x | x | -10.0 | x | x
Cn1cccc(C(=O)NCC[C@H](O)c2ccsc2)c1=O | x | x | x | -5.0 | x | x
Oc1ccc(CCNc2ncnc3ccc(Cl)cc23)cc1 | -14.1 | 2.3 | -3.6 | -3.5 | 8.4 | 36.2*
O=C(CSc1n[nH]c(-c2ccccn2)n1)Nc1ccccc1 | -1.1 | 0.8 | -0.2 | 82.2* | -19.3 | 4.2
CC1CCc2c(sc(Nc3nc4c(F)cccc4s3)c2C(N)=O)C1 (centres undefined) | 1.2 | -0.5 | 0.0 | 51.0*! | -19.1 | 5.6
O=C(O)c1cccc2cc(-c3ccccc3)oc(=O)c12 | 0.0 | -1.2 | x | -2.9 | -15.3 | -5.9
Cc1ccc(OCc2nc3ccccc3n2C(C(=O)NC(C)(C)C)c2ccccc2)cc1 (centres undefined) | x | x | x | x | x | 9.4
CCCN1CCCc2cc(CCNS(=O)(=O)c3ccc(F)cc3F)ccc21 | x | x | x | 78.5* | x | x
COc1ccccc1Nc1ccc(C(=O)O)cc1[N+](=O)[O-] | -0.2 | -0.2 | 0.0 | 11.8 | -16.7 | -27.1
Cc1ccc(NC(=O)NNC(=O)COc2ccc([N+](=O)[O-])cc2)cc1C | -123.9 | 4.3 | -1.1 | 39.9* | 1.5 | -11.2
CCOC(=O)CNC(=O)CSc1nc(=O)n2cccc(C)c2n1 | x | x | x | 6.0 | x | x
CCCN1CCCc2cc(CCNS(=O)(=O)c3ccc(OC)cc3C)ccc21 | x | x | x | 52.0* | x | x
C=CCOc1ccc(C=NNc2ccc(S(=O)(=O)Nc3ccccc3C(=O)O)cc2[N+](=O)[O-])cc1OC | 27.2 | 1.3 | 31.6* | 8.4 | -11.3 | -1.9
O=C(Cn1cc(S(=O)(=O)Cc2ccccc2)c2ccccc21)N1CCN(C(=O)c2ccco2)CC1 | x | x | x | -4.0 | x | x
O=C(Nc1ncc(Cc2cccc(C(F)(F)F)c2)s1)c1ccccc1Cl | x | x | x | -2.0 | x | x
CCc1sc(/C=C(/C#N)C(N)=S)cc1[N+](=O)[O-] | x | x | 17.5* | -2.5 | -10.1 | -3.3
O=C(c1cc2cc([N+](=O)[O-])ccc2oc1=O)n1cccn1 | -1.4 | 1.8 | -2.0 | 56.4* | -16.1 | 2.6
O=C(Oc1c(CN2CCOCC2)cc(Cl)c2cccnc12)c1ccco1 | x | x | x | 101.0* | x | x
c1ccc(Nc2nc(NCC3CCCO3)c3ccccc3n2)cc1 (centres undefined) | -16.6 | 0.0 | -7.5 | 10.7 | -16.4 | 20.3
Cc1cccc(Cn2cc(C=O)c3ccccc32)c1 | -11.8 | -0.9 | -3.9 | -17.5 | 19.2 | 7.3
NNc1nc(-c2ccccn2)cs1 | x | x | x | 130.5* | x | x

Assay outcomes as filed in PubChem.
